Inconclusive results are not listed. Calls of active or inactive are those of the source. Rule for the calls: active = hit-call score of the fitted dose curve at least 0.9, where 1 is the maximum; inconclusive = response in the unintended direction; inactive = score below 0.9.
Each compound was assayed against human Mitogen- and Stress-activated Protein Kinase-1 (Msk1), RPS6KA5 (gene 9252) (UniProt O75582) (assay: NVS_ENZ_hMsk1: NovaScreen (NVS) Enzymatic Assay for human Mitogen- and Stress-activated Protein Kinase-1 (Msk1) (AID 2283187)).
human Mitogen- and Stress-activated Protein Kinase-1 (Msk1), RPS6KA5 (gene 9252), sequence (O75582 whole entry, looked up): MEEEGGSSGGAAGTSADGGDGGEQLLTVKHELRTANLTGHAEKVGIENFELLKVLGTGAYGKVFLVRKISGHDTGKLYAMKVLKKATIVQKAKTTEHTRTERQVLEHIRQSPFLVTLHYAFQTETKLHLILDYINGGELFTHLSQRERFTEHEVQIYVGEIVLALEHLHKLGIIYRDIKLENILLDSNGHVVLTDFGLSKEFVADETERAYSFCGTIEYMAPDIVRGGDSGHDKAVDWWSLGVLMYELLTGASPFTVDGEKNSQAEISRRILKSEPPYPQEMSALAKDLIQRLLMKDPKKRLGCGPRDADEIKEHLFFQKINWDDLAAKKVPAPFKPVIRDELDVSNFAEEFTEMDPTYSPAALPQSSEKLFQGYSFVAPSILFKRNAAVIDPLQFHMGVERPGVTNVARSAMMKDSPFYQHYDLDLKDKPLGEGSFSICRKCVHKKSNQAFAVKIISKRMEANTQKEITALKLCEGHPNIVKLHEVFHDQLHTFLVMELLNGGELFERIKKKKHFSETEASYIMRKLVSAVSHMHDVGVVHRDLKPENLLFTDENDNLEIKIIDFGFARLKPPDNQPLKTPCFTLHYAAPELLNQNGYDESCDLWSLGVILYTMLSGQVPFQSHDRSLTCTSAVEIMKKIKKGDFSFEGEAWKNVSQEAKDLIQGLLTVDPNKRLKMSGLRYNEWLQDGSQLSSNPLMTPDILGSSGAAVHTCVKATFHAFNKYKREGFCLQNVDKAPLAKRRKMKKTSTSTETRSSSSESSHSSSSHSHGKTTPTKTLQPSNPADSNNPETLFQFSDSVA
Procedure: (§1) NVS_ENZ_hMsk1 is a biochemical, single-readout assay that uses extracted gene-proteins in a cell-free assay. Measurements were taken 1 hour after chemical dosing in a 384-well plate.NVS_ENZ_hMsk1 is one of one assay component(s) measured or calculated from the NVS_ENZ_hMsk1 assay. It is designed to make measurements of enzyme activity, a form of enzyme reporter, as detected with fluorescence intensity signals by Fluorescence and electrophoretic mobility shift technology.Data from the assay component NVS_ENZ_hMsk1 was analyzed into 1 assay endpoint. This assay endpoint, NVS_ENZ_hMsk1, was analyzed in the positive analysis fitting direction relative to DMSO as the negative control and baseline of activity. Using a type of enzyme reporter, loss-of-signal activity can be used to understand changes in the enzymatic activity as they relate to the gene RPS6KA5. Furthermore, this assay endpoint can be referred to as a primary readout, because this assay has produced multiple assay endpoints where this one serves a enzymatic activity function. To generalize the intended target to other relatable targets, this assay endpoint is annotated to the kinase intended target family, where the subfamily is serine/threonine kinase.
Binding assays used specific radioligands (tritiated, iodinated) with non-radioactive competitive displacement ligands in agonist or antagonist protocols (as indicated) and various reference compounds and inhibitors to titrate specific binding to receptors and transporters. Most enzyme assays (CYPs, kinases, phosphatases, proteases, HDACs) used recombinant protein and specific substrates (fluorescence mostly, some colorimetric and radioactive) and inhibitors, followed by a biochemical separation of substrate and product. All assays for the biochemical HTS were initially run in duplicate at a single concentration (10 uM for CYP450 assays and 25 uM for all others). […]

SMILES | outcome
CC(C)c1cccc(C(C)C)c1N1C(=O)c2ccc(O)cc2C1=O | inactive
Cc1ccc(N)cc1O | inactive
O=C(O)CC(O)C(=O)O (stereo unspecified) | inactive

These compounds were tested against human Matrix Metalloproteinase-9 (MMP9), MMP9 (gene 4318) (UniProt P14780) (assay: NVS_ENZ_hMMP9: NovaScreen (NVS) Enzymatic Assay for human Matrix Metalloproteinase-9 (MMP9) (AID 2283190);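 note: cell-free recombinant MMP9 protease activity read by fluorescent substrate signal; active means inhibition seen as loss of fluorescence signal versus DMSO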).
human Matrix Metalloproteinase-9 (MMP9), MMP9 (gene 4318), sequence (P14780 whole entry, looked up): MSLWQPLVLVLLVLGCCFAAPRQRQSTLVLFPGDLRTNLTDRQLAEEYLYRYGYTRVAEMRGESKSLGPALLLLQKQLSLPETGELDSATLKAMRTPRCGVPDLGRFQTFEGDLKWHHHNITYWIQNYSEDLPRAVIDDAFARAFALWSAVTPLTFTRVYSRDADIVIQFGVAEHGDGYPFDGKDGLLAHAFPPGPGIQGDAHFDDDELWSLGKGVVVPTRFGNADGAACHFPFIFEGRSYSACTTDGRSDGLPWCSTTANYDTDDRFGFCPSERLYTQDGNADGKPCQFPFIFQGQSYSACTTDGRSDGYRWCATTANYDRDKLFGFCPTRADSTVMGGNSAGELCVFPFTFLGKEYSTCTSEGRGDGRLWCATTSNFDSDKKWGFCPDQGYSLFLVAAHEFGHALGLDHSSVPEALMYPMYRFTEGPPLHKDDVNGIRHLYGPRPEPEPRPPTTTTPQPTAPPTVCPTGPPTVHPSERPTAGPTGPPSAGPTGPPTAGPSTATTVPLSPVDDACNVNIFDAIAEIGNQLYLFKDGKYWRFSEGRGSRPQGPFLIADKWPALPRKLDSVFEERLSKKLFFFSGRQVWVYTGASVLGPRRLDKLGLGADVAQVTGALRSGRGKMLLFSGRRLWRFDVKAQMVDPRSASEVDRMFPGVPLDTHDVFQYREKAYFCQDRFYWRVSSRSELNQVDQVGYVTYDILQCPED
In short: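 Cell-free recombinant MMP9 enzyme activity measured by fluorescence intensity 1 h after dosing. Primary screen in duplicate at 25 uM, actives followed in concentration series; loss of signal relative to DMSO.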

SMILES | outcome | AC50
COC(=O)CC(=O)OC | inactive | –
NC(=O)NO | inactive | –
CCc1cc(SCc2sc(-c3ccc(C(F)(F)F)cc3)nc2CN2CCN(c3ccc(OC)cc3)CC2)ccc1OCC(=O)O | – | 8.8 µM (active)
O=C(O)CCN(C1(C(=O)NO)CCCC1)S(=O)(=O)c1ccc(Oc2ccc(F)cc2)cc1 | – | 0.00365 µM (active)
CCOC(=O)c1ccc(C2CCC(NC[C@H](O)COc3ccc(O)c(NS(C)(=O)=O)c3)CC2)cc1 (stereo partly specified) | – | 12.7 µM (active)
CCCCC(CC)COC(=O)c1ccc(C(=O)OCC(CC)CCCC)cc1 (stereo unspecified) | inactive | –
O=C(O)c1cc(N=Nc2ccc(S(=O)(=O)Nc3ccccn3)cc2)ccc1O | – | 7.16 µM (active)
CNS(=O)(=O)c1cc(C(=O)N2CCC(CCN3C4CCC3CC(n3c(C)nc5ccccc53)C4)(c3cccc(F)c3)CC2)c(Cl)cc1F (stereo unspecified) | – | 8.37 µM (active)
COCCOCCOCCOC | inactive | –
Fc1ccccc1[C@@H](F)COC1CCC(Nc2ncnc3[nH]ncc23)CC1 (stereo partly specified) | inactive | –
CC[C@H](C)C(=O)O[C@H]1C[C@@H](C)C=C2C=C[C@H](C)[C@H](CC[C@@H]3C[C@@H](O)CC(=O)O3)[C@H]21 | inactive | –

What follows are compounds tested against cAMP-dependent protein kinase catalytic subunit alpha (Homo sapiens) (UniProt P17612) (assay: NVS_ENZ_hPKA: NovaScreen (NVS) Enzymatic Assay for human Protein Kinase A (PKA) (AID 2283192)).
In short: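 Recombinant human PKA with specific fluorescent substrate, product separated by electrophoretic mobility shift, read 1 h after dosing. Primary screen at 25 uM in duplicate; actives then run in concentration-response up to 50 uM, activity relative to DMSO.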

SMILES | outcome | AC50
CN(C)c1ccc(Cc2ccc(N(C)C)cc2)cc1 | inactive | –
COc1ccc2sc(C(=O)Nc3nnn[nH]3)c(OC(C)C)c2c1 | – | 13.2 µM (active)
CN(C)c1ccc(N=NS(=O)(=O)O)cc1 | inactive | –
CC(=O)c1ccc2c(c1)[C@H](NC(=O)c1ccc(F)cc1)[C@@H](O)C(C)(C)O2 | inactive | –
Cc1ccc(N)cc1O | inactive | –
O=C(O)c1cccc(Oc2ccccc2)c1 | inactive | –
O=C(O)c1cc(N=Nc2ccc(S(=O)(=O)Nc3ccccn3)cc2)ccc1O | inactive | –

Each compound was assayed against human Phosphodiesterase 5 (PDE5), PDE5A (gene 8654) (UniProt O76074) (assay: NVS_ENZ_hPDE5: NovaScreen (NVS) Enzymatic Assay for human Phosphodiesterase 5 (PDE5) (AID 2283194)).
In short: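 Recombinant human PDE5 with specific substrate, read 1 h after dosing by fluorescence with electrophoretic mobility-shift separation of substrate and product. Initial single-concentration duplicate screen at 25 uM, actives followed in concentration series; loss of activity versus DMSO.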

SMILES | AC50 | outcome
COc1ccc2sc(C(=O)Nc3nnn[nH]3)c(OC(C)C)c2c1 | 0.476 µM (active) | –
CN(C)c1ccc(N=NS(=O)(=O)O)cc1 | – | inactive
Nc1nc2ncc(CNc3ccc(C(=O)N[C@@H](CCC(=O)O)C(=O)O)cc3)nc2c(=O)[nH]1 | – | inactive
Cn1c(=O)cc(Oc2ccc(F)cc2F)c2cnc(NCC(C)(C)O)nc21 | 12.4 µM (active) | –
CC(=O)c1ccc2c(c1)[C@H](NC(=O)c1ccc(F)cc1)[C@@H](O)C(C)(C)O2 | – | inactive
Cc1ccc(N)cc1O | – | inactive
O=C(O)c1cccc(N(Cc2cccnc2)c2ccc(OC(F)F)c(OC(F)F)c2)c1 | 3.28 µM (active) | –
CCCCCCc1ccc(O)cc1O | – | inactive
O=C(O)c1cccc(Oc2ccccc2)c1 | – | inactive
O=C(O)c1cc(N=Nc2ccc(S(=O)(=O)Nc3ccccn3)cc2)ccc1O | – | inactive
CC(C)=CCCC(C)CCO (stereo unspecified) | – | inactive
C=CCCCCCCCCC(=O)O | – | inactive
CC/C(=C\C(=N/O)C(N)=O)C(C)[N+](=O)[O-] (stereo unspecified) | 40.1 µM (active) | –
COc1ccc(-n2nc(C(F)F)cc2-c2ccc(S(C)=O)cc2)cc1 (stereo unspecified) | 12.9 µM (active) | –
Cn1c(=O)c2c(ncn2C)n(C)c1=O | – | inactive
CC[C@H](C)C(=O)O[C@H]1C[C@@H](C)C=C2C=C[C@H](C)[C@H](CC[C@@H]3C[C@@H](O)CC(=O)O3)[C@H]21 | – | inactive

Each compound was assayed against human Phosphodiesterase 10 (PDE10), PDE10A (gene 10846) (UniProt Q9Y233) (assay: NVS_ENZ_hPDE10: NovaScreen (NVS) Enzymatic Assay for human Phosphodiesterase 10 (PDE10) (AID 2283195)).
human Phosphodiesterase 10 (PDE10), PDE10A (gene 10846), sequence (Q9Y233 whole entry, looked up): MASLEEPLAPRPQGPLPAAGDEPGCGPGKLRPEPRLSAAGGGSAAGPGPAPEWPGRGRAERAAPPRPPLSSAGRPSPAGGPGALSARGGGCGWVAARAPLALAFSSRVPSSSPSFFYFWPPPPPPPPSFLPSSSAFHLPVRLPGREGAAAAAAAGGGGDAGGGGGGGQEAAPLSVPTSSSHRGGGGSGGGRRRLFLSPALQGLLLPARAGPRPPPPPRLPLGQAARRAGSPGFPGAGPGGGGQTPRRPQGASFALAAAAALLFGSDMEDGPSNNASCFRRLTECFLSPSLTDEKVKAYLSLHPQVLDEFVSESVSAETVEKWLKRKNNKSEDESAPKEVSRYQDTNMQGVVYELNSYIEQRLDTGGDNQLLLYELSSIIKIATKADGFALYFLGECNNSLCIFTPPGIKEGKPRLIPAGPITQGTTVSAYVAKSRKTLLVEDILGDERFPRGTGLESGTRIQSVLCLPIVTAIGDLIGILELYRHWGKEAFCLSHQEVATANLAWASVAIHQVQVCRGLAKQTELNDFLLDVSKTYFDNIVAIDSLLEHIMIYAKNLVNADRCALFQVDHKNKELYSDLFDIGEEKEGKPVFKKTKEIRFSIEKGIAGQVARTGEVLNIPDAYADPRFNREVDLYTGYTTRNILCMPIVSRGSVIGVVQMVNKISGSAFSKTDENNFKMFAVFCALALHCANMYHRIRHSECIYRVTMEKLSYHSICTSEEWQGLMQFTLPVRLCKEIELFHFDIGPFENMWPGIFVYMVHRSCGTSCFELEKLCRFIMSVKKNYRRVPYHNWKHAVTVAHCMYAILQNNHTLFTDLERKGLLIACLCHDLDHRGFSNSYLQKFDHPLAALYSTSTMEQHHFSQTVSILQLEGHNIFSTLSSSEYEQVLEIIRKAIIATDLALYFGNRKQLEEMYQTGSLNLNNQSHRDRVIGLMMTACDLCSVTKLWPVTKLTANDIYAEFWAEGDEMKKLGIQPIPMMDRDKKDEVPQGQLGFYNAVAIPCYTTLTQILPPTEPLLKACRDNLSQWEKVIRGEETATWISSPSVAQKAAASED
In short: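 PDE10A, cell-free; 1 h incubation; fluorescence intensity + electrophoretic mobility shift separating substrate/product; DMSO = baseline; 25 uM duplicate primary, CRC up to 50 uM.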

SMILES | outcome | AC50
Nc1nc2ncc(CNc3ccc(C(=O)N[C@@H](CCC(=O)O)C(=O)O)cc3)nc2c(=O)[nH]1 | inactive | –
Cn1c(=O)cc(Oc2ccc(F)cc2F)c2cnc(NCC(C)(C)O)nc21 | – | 8.25 µM (active)
O=C(O)c1cccc(Oc2ccccc2)c1 | inactive | –
CC[C@H]1CC[C@H](NCc2cc3c(cc2OC)[C@H]2C[C@H]2C(=O)N3C)[C@H](c2ccccc2)N1 | inactive | –
O=C(O)c1cc(N=Nc2ccc(S(=O)(=O)Nc3ccccn3)cc2)ccc1O | – | 5.28 µM (active)
COc1cccc(-c2ccc(/C=C\CN3CCCCCC3)cc2Cl)c1 | – | 22.6 µM (active)
O=C(O)CC(O)C(=O)O (stereo unspecified) | inactive | –
Cn1c(=O)c2c(ncn2C)n(C)c1=O | – | 25 µM (active)

Each compound was assayed against human Phosphoinositide 3-kinase alpha (PI3Ka), PIK3CA (gene 5290) (UniProt P42336) (assay: NVS_ENZ_hPI3Ka: NovaScreen (NVS) Enzymatic Assay for human Phosphoinositide 3-kinase alpha (PI3Ka) (AID 2283196)).
human Phosphoinositide 3-kinase alpha (PI3Ka), PIK3CA (gene 5290), sequence (P42336 whole entry, looked up): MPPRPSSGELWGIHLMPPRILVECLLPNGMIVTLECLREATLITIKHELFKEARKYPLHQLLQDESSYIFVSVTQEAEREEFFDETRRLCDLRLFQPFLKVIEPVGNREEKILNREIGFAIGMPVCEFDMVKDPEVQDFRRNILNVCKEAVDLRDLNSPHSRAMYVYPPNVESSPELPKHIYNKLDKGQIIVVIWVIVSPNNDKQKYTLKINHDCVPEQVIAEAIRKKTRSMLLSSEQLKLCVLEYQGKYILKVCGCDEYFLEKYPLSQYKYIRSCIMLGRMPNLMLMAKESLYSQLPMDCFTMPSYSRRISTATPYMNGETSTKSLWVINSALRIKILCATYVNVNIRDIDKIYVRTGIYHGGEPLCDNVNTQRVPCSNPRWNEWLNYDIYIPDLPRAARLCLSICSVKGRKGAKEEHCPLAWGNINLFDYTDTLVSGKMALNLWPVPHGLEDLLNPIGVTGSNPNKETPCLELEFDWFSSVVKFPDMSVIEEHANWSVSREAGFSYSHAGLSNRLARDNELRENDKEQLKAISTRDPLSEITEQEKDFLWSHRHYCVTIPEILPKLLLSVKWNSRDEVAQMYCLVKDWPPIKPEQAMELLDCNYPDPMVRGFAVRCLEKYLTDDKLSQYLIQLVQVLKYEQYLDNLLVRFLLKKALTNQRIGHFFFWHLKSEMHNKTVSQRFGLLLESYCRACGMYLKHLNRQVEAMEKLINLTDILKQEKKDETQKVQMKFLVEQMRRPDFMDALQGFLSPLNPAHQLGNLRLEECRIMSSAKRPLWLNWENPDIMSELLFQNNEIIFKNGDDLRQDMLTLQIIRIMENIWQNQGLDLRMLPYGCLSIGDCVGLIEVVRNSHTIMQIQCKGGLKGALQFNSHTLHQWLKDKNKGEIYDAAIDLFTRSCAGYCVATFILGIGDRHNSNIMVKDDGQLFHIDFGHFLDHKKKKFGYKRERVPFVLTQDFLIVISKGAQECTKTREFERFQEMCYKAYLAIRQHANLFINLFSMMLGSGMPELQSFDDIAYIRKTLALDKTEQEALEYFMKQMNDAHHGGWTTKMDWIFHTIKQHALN
In short: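 Recombinant human PI3Kα with fluorescent substrate, 1 h, product separated by electrophoretic mobility shift; 25 uM duplicate screen, hits (e.g., 30% inhibition) retested singly up to 50 uM; loss of signal vs DMSO.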

SMILES | AC50 | outcome
COc1ccc2sc(C(=O)Nc3nnn[nH]3)c(OC(C)C)c2c1 | 0.192 µM (active) | –
CC(C)c1cccc(C(C)C)c1N1C(=O)c2ccc(O)cc2C1=O | 0.533 µM (active) | –
Cc1ccc(N)cc1O | – | inactive
O=C(O)c1cccc(Oc2ccccc2)c1 | – | inactive
O=C(O)c1cc(N=Nc2ccc(S(=O)(=O)Nc3ccccn3)cc2)ccc1O | – | inactive
CC[C@H](C)C(=O)O[C@H]1C[C@@H](C)C=C2C=C[C@H](C)[C@H](CC[C@@H]3C[C@@H](O)CC(=O)O3)[C@H]21 | – | inactive

The compounds below were run against human Protein Phosphatase, Mg2+/Mn2+ Dependent 1A (PPM1A), PPM1A (gene 5494) (UniProt P35813) (assay: NVS_ENZ_hPPM1A: NovaScreen (NVS) Enzymatic Assay for human Protein Phosphatase, Mg2+/Mn2+ Dependent 1A (PPM1A) (AID 2283198)).
human Protein Phosphatase, Mg2+/Mn2+ Dependent 1A (PPM1A), PPM1A (gene 5494), sequence (P35813 whole entry, looked up): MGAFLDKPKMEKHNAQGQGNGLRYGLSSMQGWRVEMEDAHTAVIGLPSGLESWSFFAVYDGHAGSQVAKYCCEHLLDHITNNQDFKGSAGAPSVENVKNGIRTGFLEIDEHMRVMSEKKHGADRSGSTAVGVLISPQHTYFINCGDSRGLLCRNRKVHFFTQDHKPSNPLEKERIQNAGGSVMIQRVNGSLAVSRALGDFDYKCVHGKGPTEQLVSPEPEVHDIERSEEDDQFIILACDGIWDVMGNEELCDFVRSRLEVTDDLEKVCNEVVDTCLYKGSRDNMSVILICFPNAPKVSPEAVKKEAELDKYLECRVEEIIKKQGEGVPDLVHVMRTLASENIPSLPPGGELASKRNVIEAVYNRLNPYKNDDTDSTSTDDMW
Procedure: as §1, with “NVS_ENZ_hPPM1A” for “NVS_ENZ_hMsk1”, “plate.NVS_ENZ_hPPM1A” for “plate.NVS_ENZ_hMsk1”, “NVS_ENZ_hPPM1A,” for “NVS_ENZ_hMsk1,”, “PPM1A.” for “RPS6KA5.”, “phosphatase” for “kinase”, “phosphatase.” for “kinase.”
Binding assays used specific radioligands (tritiated, iodinated) with non-radioactive competitive displacement ligands in agonist or antagonist protocols (as indicated) and various reference compounds and inhibitors to titrate specific binding to receptors and transporters. Most enzyme assays (CYPs, kinases, phosphatases, proteases, HDACs) used recombinant protein and specific substrates (fluorescence mostly, some colorimetric and radioactive) and inhibitors, followed by a biochemical separation of substrate and product. All assays for the biochemical HTS were initially run in duplicate at a single concentration (10 uM for CYP450 assays and 25 uM for all others). Assay-chemical combinations meeting a pre-defined threshold (e.g., 30% inhibition and other criteria defined below) were then run in singleton concentration-response format with maximum concentration of 20 uM for CYPs and 50 uM for all others. Each assay was run with positive and negative controls, and concurrent controls on every plate. The follow-up (secondary) screen tested active chemical-pairs in concentration series, as well as a few additional assays not tested in the primary screen, some selected negative inactives, and several cases re-run in the concentration series for confirmatory purposes.

SMILES | outcome
CC(C)(O)c1coc(S(=O)(=O)NC(=O)Nc2c3c(cc4c2CCC4)CCC3)c1 | inactive
O=C(O)CCN(C1(C(=O)NO)CCCC1)S(=O)(=O)c1ccc(Oc2ccc(F)cc2)cc1 | inactive
O=c1[nH]c2ccc(S(=O)CCN3CCC(Cc4ccc(F)cc4)CC3)cc2o1 (stereo unspecified) | inactive
CCN(C(=O)c1cc(C)cc(OC[C@H](C)Nc2ccncc2)c1)C(C)C | inactive
Cc1ccc(C)c(O)c1 | inactive
